High-throughput results deposited in PubChem by National Center for Advancing Translational Sciences (NCATS).
Hits are enriched below; roughly 3.4% of the tested compounds scored in any of these assays.
Luciferase inh: qHTS Assay for Inhibitors of Firefly Luciferase; Potency, µM (titrated, usually from 57.1 µM), usual class: inhibitors; 72,000 compounds, 2.2% hits; Luciferin 4-monooxygenase (Photinus pyralis), P08659; purified firefly luciferase, luminescence, 8 min; AID 411, 2009; note: nearly all actives have a fitted effect of over 40% in size
Target sequence (P08659 whole entry, looked up): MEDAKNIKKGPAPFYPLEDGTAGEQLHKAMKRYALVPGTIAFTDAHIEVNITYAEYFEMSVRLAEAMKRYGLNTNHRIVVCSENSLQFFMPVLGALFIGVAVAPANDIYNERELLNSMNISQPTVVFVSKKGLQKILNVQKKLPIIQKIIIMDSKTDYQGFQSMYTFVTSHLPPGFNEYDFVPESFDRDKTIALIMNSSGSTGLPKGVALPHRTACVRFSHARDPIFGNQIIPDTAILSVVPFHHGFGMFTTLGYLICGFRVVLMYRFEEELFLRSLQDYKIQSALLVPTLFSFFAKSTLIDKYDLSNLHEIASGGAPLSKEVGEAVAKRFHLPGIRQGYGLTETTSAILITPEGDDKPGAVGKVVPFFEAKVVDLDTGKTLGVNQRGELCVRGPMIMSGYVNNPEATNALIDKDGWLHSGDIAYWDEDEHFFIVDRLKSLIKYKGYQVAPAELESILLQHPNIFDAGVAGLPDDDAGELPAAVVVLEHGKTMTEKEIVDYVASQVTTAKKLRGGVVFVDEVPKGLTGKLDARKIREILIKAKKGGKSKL
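Titration-based qHTS; buffer 50 mM imidazole pH 7.2, 50 mM KCl, 7 mM MgCl2, 10 uM ATP, 0.01% Tween 20, 0.05% BSA; luciferase/luciferin detector mix added after compound; 8 min, ambient; luminescence.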
p53ts 32C tox: qHTS Screen for Compounds that Selectively Target Cancer Cells with p53 Mutations: Cytotoxicity of p53ts Cells at the Permissive Temperature; H1299-p53A138V at 32C, ATP luminescence viability, 24 h; Potency, µM (highest dose often 46.1 µM), most hits filed as cytotoxic; 130,000 compounds, 0.93% hits; AID 924, 2007; note: nearly all actives have a fitted effect of over 55% in size
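H1299-p53 A138V cells (temperature-sensitive p53) exposed 24 h to up to 46 uM compound at 32C, where p53 is wild-type in conformation. Viability read as ATP luminescence and normalised to DMSO and 100 uM tamoxifen. AC50 fitted with the Hill equation.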
Peg3 imprint: qHTS Assay for Compounds that Induce Erasure of Genomic Imprints; mouse ES Peg3-LacZ reporter, beta-gal luminescence, 40 h; Potency, µM (titrated, usually from 60.7 µM), usual class: activators; 110,000 compounds, 0.02% hits; AID 1948, 2009
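Each well holds 300 Peg3LacZ-Neo (maternal) female ES cells incubated 40 h at 37C, 5% CO2. LacZ is measured by BetaGlo luminescence, with AC50 and maximum efficacy derived from dose-response curves.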
Tau filament bind: qHTS Assay for Tau Filament Binding | Microtubule-associated protein tau (Homo sapiens), P10636 | recombinant tau filaments, thioflavin S fluorescence, 15 h; filaments grown with octadecylsulfate alongside compound | Potency, µM (titrated, usually from 57.1 µM) | 71,000 compounds, 2% hits;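 note: actives lower thioflavin S fluorescence by blocking filaments or displacing dye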
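Thioflavine S fluorescence (ex 450, em 510 nm) reports filaments formed from 1 uM human tau plus 30 uM ODS over 15 h at 37 C (10 mM HEPES pH 7.4, 100 mM NaCl, 5 mM DTT); compounds displacing dye or blocking filaments lower signal.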
p53ts 39C kill: qHTS Screen for Compounds that Selectively Target Cancer Cells with p53 Mutations: Cytotoxicity of p53ts Cells at the Nonpermissive Temperature | 130,000 compounds, 1.5% hits | Potency, µM (series often up to 46.1 µM), most hits filed as cytotoxic | H1299-p53A138V viability at 39C, ATP luminescence, 24 h; note: nearly all actives have a fitted effect of over 55% in size
Numbers stand for hits; – = inactive; ? = inconclusive; · = not tested or not shown; [ ] = dose if it differs, or a comment. Calls come from the whole dose curve; as a rule, active = well fitted curve in the direction sought with a large enough effect; inconclusive = small, poorly fitted or top-dose-only effect, or another doubt; inactive = no such curve, though single readings can be large; an effect the other way counts as inactive or inconclusive.

SMILES	Luciferase inh	p53ts 32C tox	Peg3 imprint	Tau filament bind	p53ts 39C kill
O=C(Nc1cccc(F)c1)N1CC[C@@]2(CCCN(C(=O)c3csnn3)C2)C1	–[11.4 µM]	–	·	–	–
COc1ccc(-c2nc3sc(CCNC(=O)c4ccco4)c(C)n3n2)cc1	·	?	–[10.9 µM]	·	?
c1coc(C2Nc3cccc4cccc(c34)N2)c1	–	–	–	6.31µM	–
CCOc1ccc2nc(N3CCCC(C(=O)N4CCN(CC)CC4)C3)sc2c1 (configuration not stated)	?	–	–	–	–
CC[C@@H]1CC(=O)N(SC[C@H](N)C(=O)O)C1=O	–[11.4 µM]	–[9.22 µM]	–[10.9 µM]	–[11.4 µM]	–[9.22 µM]
O=C(Nc1cccc(F)c1)c1c(F)c(F)c(F)c(F)c1F	–	–	–	–	–
COc1ccc2[nH]cc(CCNc3ncncc3-c3ccoc3)c2c1	–[2.29 µM]	–	–	–	–
c1ccn2c(SCc3ccc4c(c3)OCO4)nnc2c1	–	–	–	–	–
CCOCc1cc(CN2CCN(c3cccc(Cl)c3)CC2)c(O)c2ncccc12	·	–	?	·	3.16µM
COC(=O)CSc1nc(N)c2c3c(sc2n1)CCCC3	12.6µM	·	·	·	·
CCN(CC)c1ccc(C(=O)Nc2cccc(F)c2)cc1	10µM	13µM	–	–	?
COc1ccc(CNC(=O)c2cnn(-c3ccc(C)cc3)c2C2CCN(C(=O)OC(C)(C)C)CC2)cc1	·	–	–[10.9 µM]	·	–
CCc1cnc2c(c1SCC(=O)c1ccc(Cl)cc1)c(=O)n(C)c(=O)n2C	·	–	–[10.9 µM]	·	–
O=C(Nc1cccc(Cl)c1)N1CCN(Cc2ccccc2)CC1	15.8µM	–	–	–	–
COc1ccc(CNC(=O)c2cc3c(=O)[nH]c4ccccc4c3n2C)c(OC)c1	·	–	–[10.9 µM]	·	–
COc1ccc(-c2noc(-c3ccco3)n2)cc1OC	13µM	?	–	–	–
Cc1ccc(CNC(=O)Cn2nc(N3CCN(c4ccccc4)CC3)ccc2=O)cc1	·	–	–[10.9 µM]	·	–
CNC1=C(Br)C(=O)c2ccncc2C1=O	·	0.79µM	–	16µM	2µM
Cc1cc(C)c2c(=O)n(CC(=O)NCCCN3CCOCC3)sc2n1	13µM	–	–	–	–
Cn1c(NCc2ccco2)nc2ccccc21	–	–	–	15.8µM	–
Nc1cc(C(=O)O)ccc1Nc1ccccc1	–	–	–	–[11.4 µM]	–
CC(=O)Nc1ccc(C2C(C)CCC3C(=O)N4C(CCC(C)[C@@H]4c4ccc(NC(C)=O)cc4)C(=O)N32)cc1 (some centres not stated)	·	–[9.22 µM]	·	·	–[9.22 µM]
Cc1ccc(NS(=O)(=O)c2ccc3[nH]c4c(c3c2)CCCCC4)cc1	·	–	–[10.9 µM]	·	?
COc1ccccc1-n1cc(C(=O)NCC(=O)N2CCN(c3ccccn3)CC2)c2ccccc2c1=O	6.3µM	?	–	–	?
Cc1ccc(C)c(N2CCN(CCCNC(=O)c3cnn(-c4ccccc4Cl)c3C3CCN(C(=O)OC(C)(C)C)CC3)CC2)c1	·	–	–[10.9 µM]	·	16µM
SMILES	Luciferase inh	p53ts 32C tox	Peg3 imprint	Tau filament bind	p53ts 39C kill
Cc1cc(NC(=O)N2CC=C(c3c[nH]c4ccccc34)CC2)ccc1Br	·	–	–[10.9 µM]	·	–
COc1ccc2nc(NCc3ccccc3)[nH]c2c1	15.8µM	?	–	–	?
CCCn1nc(NC(=O)c2cccs2)c2cc3cc(OC)ccc3nc21	10µM	?	–	–	?
Nc1ccc(CCc2nc3ccccc3o2)cc1	25.1µM	?	–	–	?
Cc1nn(Cc2ccc(Cl)cc2Cl)c(C)c1NC(=O)CCl	·	17.8µM	·	·	5.62µM
COc1cc2c(C#N)c(N3CCOCC3)nc(N)c2c(N)n1	?	–	–	–	–
Cc1ccc(-n2ncc(C(=O)NCCN3CCOCC3)c2C2CCN(C(=O)OC(C)(C)C)CC2)c(C)c1	·	–	–[10.9 µM]	·	–
COc1ccc(C2=NOC(CN3C(=O)c4ccccc4S3(=O)=O)C2)cc1 (configuration not stated)	15.8µM	?	–	–	–
C[N+](C)(C)CCCSc1nc2ccccc2[nH]1	–[11.4 µM]	–[9.22 µM]	–[10.9 µM]	–[11.4 µM]	–[9.22 µM]
CN(C(=O)c1ccccc1)c1nc2ccccc2s1	6.3µM	10µM	–	–	13µM
